“And” between values parts separate entries of the source, which are not always exact repeats. Equal values may be shown once. Hit rate of the full screen: of about 5,500 compounds, about 2,000 (36%) were called active. Roughly 18% stayed inconclusive and do not appear here. Cut-off read from the data, not from the text of the source: active = normalized growth mostly below about 0.91 (no sharp cut-off); inconclusive = no clear call, values can overlap the other calls; inactive = mostly above about 0.92. This is one part of the list.
Assay: chemical genetic growth profiling, strain panel (AID 1159580);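 note: tested at 20 µM; growth read once vehicle control cultures reached saturation at 30 °C; 1 = growth at the plate median or of vehicle wells; lower values mean less growth of the strain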
Settings: S. cerevisiae deletion strains, growth OD

Measured: normalized growth

Nc1nc(/C(=C/CC(=O)O)C(=O)N[C@@H]2C(=O)N3C(C(=O)O)=CCS[C@H]23)cs1
inactive: locus YAL013W, strain DEP1, stronger effect = lower value 0.991 | locus YAL021C, strain ccr4, stronger effect = lower value 1.01 | locus YAL026C, strain drs2, stronger effect = lower value 1.01 | locus YAL030W, strain snc1, stronger effect = lower value 1.02 | locus YBL061C, strain skt5, stronger effect = lower value 1 | locus YBR009C, strain hhf1, stronger effect = lower value 1.02 | locus YBR021W, strain FUR4, stronger effect = lower value 0.982 | locus YBR023C, strain chs3, stronger effect = lower value 1.01 | locus YBR171W, strain sec66, stronger effect = lower value 1.04 | locus YBR229C, strain ROT2, stronger effect = lower value 0.971 | locus YBR231C, strain swc5, stronger effect = lower value 1.01 | locus YBR279W, strain paf1, stronger effect = lower value 1 | locus YCL011C, strain gbp2, stronger effect = lower value 1 | locus YCL016C, strain dcc1, stronger effect = lower value 0.99 | locus YCL029C, strain bik1, stronger effect = lower value 0.988 | locus YCL061C, strain MRC1, stronger effect = lower value 1.01 | locus YCL069W, strain vba3, stronger effect = lower value 1 | locus YCR088W, strain abp1, stronger effect = lower value 1.01 | locus YDL005C, strain med2, stronger effect = lower value 1.01 | locus YDL035C, strain GPR1, stronger effect = lower value 1.01 | locus YDL040C, strain nat1, stronger effect = lower value 0.997 | locus YDL074C, strain BRE1, stronger effect = lower value 1.02 | locus YDL101C, strain DUN1, stronger effect = lower value 0.989 | locus YDL134C, strain PPH21, stronger effect = lower value 0.988 | locus YDL185W, strain tfp1, stronger effect = lower value 0.99 | locus YDL192W, strain arf1, stronger effect = lower value 0.983 | locus YDR001C, strain nth1, stronger effect = lower value 1.02 | locus YDR069C, strain doa4, stronger effect = lower value 1.01 | locus YDR101C, strain arx1, stronger effect = lower value 0.99 | locus YDR137W, strain rgp1, stronger effect = lower value 1.01 | locus YDR150W, strain NUM1, stronger effect = lower value 0.998 | locus YDR159W, strain sac3, stronger effect = lower value 1.02 | locus YDR162C, strain NBP2, stronger effect = lower value 1 | locus YDR195W, strain ref2 1.01 | locus YDR297W, strain sur2, stronger effect = lower value 1.01 | locus YDR318W, strain mcm21, stronger effect = lower value 0.996 | locus YDR334W, strain swr1, stronger effect = lower value 0.993 | locus YDR335W, strain msn5, stronger effect = lower value 1.01 | locus YDR388W, stronger effect = lower value 0.992 | locus YDR392W, strain spt3, stronger effect = lower value 1.01 | locus YDR502C, strain sam2, stronger effect = lower value 0.992 | locus YEL003W, strain gim4, stronger effect = lower value 1.01 | locus YEL037C, strain rad23, stronger effect = lower value 1 | locus YEL061C, strain CIN8 (second series), stronger effect = lower value 1 | locus YEL061C, strain CIN8, stronger effect = lower value 0.995 | locus YER015W, strain faa2, stronger effect = lower value 1 | locus YER016W, strain bim1, stronger effect = lower value 0.998 | locus YER110C, stronger effect = lower value 0.978 | locus YER111C, strain swi4, stronger effect = lower value 1.01 | locus YER155C, strain BEM2 (second series), stronger effect = lower value 1.03 | locus YER155C, strain BEM2, stronger effect = lower value 1.04 | locus YER167W, strain BCK2, stronger effect = lower value 0.985 | locus YFR010W, strain ubp6, stronger effect = lower value 1 | locus YGL078C, strain dbp3, stronger effect = lower value 0.995 | locus YGL086W, strain mad1, stronger effect = lower value 0.991 | locus YGL167C, strain pmr1, stronger effect = lower value 1 | locus YGL173C, strain kem1, stronger effect = lower value 1.02 | locus YGL227W, strain vid30, stronger effect = lower value 1.01 | locus YGL240W, strain doc1, stronger effect = lower value 1.01 | locus YGL248W, strain PDE1, stronger effect = lower value 0.978 | locus YGL253W, strain hxk2, stronger effect = lower value 1 | locus YGR078C, strain PAC10, stronger effect = lower value 1.03 | locus YGR135W, strain pre9, stronger effect = lower value 0.991 | locus YGR229C, strain SMI1, stronger effect = lower value 0.935 | locus YGR252W, strain gcn5, stronger effect = lower value 1.04 | locus YHR013C, strain ard1, stronger effect = lower value 0.997 | locus YHR027C, strain rpn1, stronger effect = lower value 1.01 | locus YHR030C, strain SLT2, stronger effect = lower value 0.99 and 0.989 | locus YHR079C, strain IRE1 (second series), stronger effect = lower value 0.998 | locus YHR079C, strain IRE1, stronger effect = lower value 0.974 | locus YHR094C, strain hxt1, stronger effect = lower value 0.99 | locus YHR129C, strain ARP1, stronger effect = lower value 0.989 | locus YHR142W, strain chs7, stronger effect = lower value 1.02 | locus YHR200W, strain rpn10, stronger effect = lower value 0.992 | locus YIL066C, strain RNR3, stronger effect = lower value 0.993 | locus YIL073C, strain SPO22, stronger effect = lower value 1.03 | locus YIL125W, strain kgd1, stronger effect = lower value 0.994 | locus YIR030C, strain dcg1, stronger effect = lower value 0.987 | locus YJL092W, strain hpr5, stronger effect = lower value 1 | locus YJL095W, strain BCK1 (second series), stronger effect = lower value 1.01 | locus YJL095W, strain BCK1, stronger effect = lower value 0.997 and 1.01 | locus YJL115W, strain asf1, stronger effect = lower value 1.03 | locus YJL129C, strain trk1, stronger effect = lower value 1.01 | locus YJL134W, strain LCB3, stronger effect = lower value 0.993 | locus YJL154C, strain vps35, stronger effect = lower value 1.01 | locus YJL164C, strain tpk1, stronger effect = lower value 0.988 | locus YJL166W, strain qcr8, stronger effect = lower value 1.02 | locus YJL168C, strain set2, stronger effect = lower value 0.99 | locus YJL187C, strain SWE1 (second series), stronger effect = lower value 0.989 | locus YJL187C, strain SWE1, stronger effect = lower value 1.01 | locus YJR043C, strain POL32, stronger effect = lower value 0.981 | locus YJR066W, strain TOR1, stronger effect = lower value 0.949

From PubChem BioAssay AID1159580 (chemical genetic matrix, 2015)
